# Bioassay records from PubChem BioAssay.
# Compounds with a hit are over-represented: about 2.2% of the library has one in this group of screens.
# RTF Ca sens inh – cardiac RTF calcium desensitization; P19429+P45379; IANBD-labeled cardiac RTF, Ca2+ fluorescence; inhibition, % at 7.15 µM; 340,000 tested, 0.12% active;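 active = inhibition above the mean inhibition of all tested compounds plus 3 SD, cut at about 17% in these data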;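 also: assay run at fixed EC70 calcium of 1.6 mM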
# CRFR2-BP ag – CRF-BP/CRF-R2 complex agonism; HEK293 CRF-R2/CRF-BP, calcium dye fluorescence (FLIPR); percent of saturating CRF peptide response; activation, % at 13.2 µM; 350,000 tested, 0.46% active; AID 588473;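 active = activation of at least 50%, plus an integration ratio under a set limit after plate pattern correction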;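 also: plate controls were neutral control wells without compound for no effect and CRF at EC100 for full effect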
# Myeloid diff 2 – compounds promoting myeloid differentiation; ER-HoxA9 myeloid progenitors, lysozyme-GFP differentiation, flow cytometry; calls only at 10 µM; 360,000 tested, 1% active; AID 624256;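 active = normalized GFP-positive differentiation at or above the plate's own cutoff, the solvent-only control mean plus 3 SD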;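 also: cells exposed to compound for four days before flow analysis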
# RTF Ca sens act – increases calcium sensitivity of human cardiac regulated thin filaments. P19429+P45379. IANBD-labeled TnC RTF fluorescence at EC20 calcium; 0% EC20 calcium, 100% full calcium. activation, % at 7.2 µM. 340,000 tested, 0.24% active. AID 493008;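 active = activation above the mean over all tested compounds plus 3 SD, cut at about 30% in these data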;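 also: rise in fluorescence read as greater calcium sensitivity of cardiac thin filaments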
# CRFBP-R2 block – CRF-BP/CRF-R2 complex antagonism. HEK293 CRF-R2/CRF-BP, CRF-induced calcium fluorescence. inhibition, % at 11.8 µM. 350,000 tested, 0.59% active. AID 588475;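 active = inhibition of the ligand-induced calcium signal above about 50% at the single tested concentration, limit read from the data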
# The depositor's hits bear a star; i = inactive; · = no result shown; + = active, no number; ! = repeats disagree.
SMILES,RTF Ca sens inh,CRFR2-BP ag,Myeloid diff 2,RTF Ca sens act,CRFBP-R2 block
CC(C)=CC(=O)N1CCCC(N2CCN(c3ccc(F)cc3)CC2)C1 (stereo not drawn),-2,-1,i,0,5
CCCOc1ccc(C(=O)NNC(=S)NC(=O)c2cccs2)cc1,2,113*,i,2,-21
NC(=O)c1c(N)sc2c1CCCCC2,-1,-2,i,30*,14
CCOc1ccccc1Nc1ncnc2ccccc12,8,-3,i,0,-7
O=C(Cc1ccccc1)c1ccc(N2CCOCC2)cc1,3,2,i,-2,9
COc1cccc(-n2c(SCC(=O)Nc3cc(C)on3)nc3ccccc3c2=O)c1,2,1,i,-2,-14
COc1ccc(N(Cc2cc3cccc(C)c3[nH]c2=O)S(=O)(=O)c2ccc(OC)cc2)cc1,-6,1,+,-8,-12
CCCN(CC(=O)Nc1ccccc1OC)C(=O)Cn1c(=O)oc2ccccc21,9,-1,i,0,-4
Cc1c(C)c(C)c(S(=O)(=O)Nc2ccc3[nH]c(=O)[nH]c3c2)c(C)c1C,-7,0,i,-5,0
Cc1cc(C)n(-c2nc3ccccc3nc2N2CCC(C)CC2)n1,-8,0,i,-2,-53
CCOC(=O)C(C(=O)N(C)Cc1ccccc1)C1CCCCC1 (stereo not drawn),-4,-2,i,3,-15
COc1ccc(N2CCN(C(=O)C(=O)c3cn(CC(=O)N4CCOCC4)c4ccccc34)CC2)cc1,-1,-2,i,1,0
Cn1c(=O)oc2cc(S(=O)(=O)N3CCN(c4ccccc4)CC3)ccc21,-6,0,+,6,-28
COc1ccccc1C(=O)Oc1ccc2c(c1)O/C(=C\c1ccncc1)C2=O,-55,124*,i,35*,-60
Nc1nc2c(ncn2[C@@H]2O[C@H](CNS(=O)(=O)c3cccnc3)[C@@H](O)[C@H]2O)c(=O)[nH]1,·,·,i,·,·
Cc1nc(NCc2ccccn2)c2c3c(sc2n1)CCCC3,-3,0,+,5,-49
COc1cc2oc3ccccc3c2cc1N(CC(=O)N1CCCCC1)S(=O)(=O)c1ccc(C)cc1,-7,89*,i,-3,-60
CN(C)CCCN(C(=O)c1ccc2c(c1)CCCC2)c1nc2ccc(Cl)cc2s1,-4,21,+,-3,-191
COc1ccc(CCNc2ccc(C(CC(N)=O)NC(=O)c3ccccc3)cc2[N+](=O)[O-])cc1 (stereo not drawn),-13,0,+,1,5
CC(=O)NCCOC(=O)c1nn(Cc2ccccc2)c(=O)c2ccccc12,-2,-3,i,-2,2
COC(=O)c1ccc(NC(=O)c2nc(S(=O)(=O)Cc3cccc(C)c3)ncc2Cl)cc1,-12,-1,i,-2,52*
COc1ccc(C(=O)OCn2nnc3ccccc3c2=O)cc1[N+](=O)[O-],-2,6,i,-3,0
COc1ccc(C2=NS(=O)(=O)N(C)C(C(=O)N3CCN(C)CC3)=C2)cc1,-3,-7,i,6,4
CC(C)(C)OC(=O)n1cc(/C=N/NC(=O)c2ccco2)c2ccccc21,-5,0,+,-3,-3
CN(Cc1nc(-c2ccccn2)no1)S(=O)(=O)c1ccc(Cl)cc1,0,54*,i,-8,-128
SMILES,RTF Ca sens inh,CRFR2-BP ag,Myeloid diff 2,RTF Ca sens act,CRFBP-R2 block
COc1ccc(OC(F)(F)F)cc1CC1(C)C(=O)Nc2ccc(S(=O)(=O)NC3CCCCC3)cc21 (stereo not drawn),·,·,i,·,·
Cc1ccnc(NC(=O)CCC(=O)N(CC(=O)NCc2ccccc2)Cc2ccc(F)cc2)c1,4,1,+,-6,-2
COc1ccc(-c2csc(C(C)(O)c3ccc(OC)cc3)n2)cc1 (stereo not drawn),·,·,i,·,·
Cc1ccccc1OCCC(=O)Nc1cc(S(=O)(=O)N2CCCCC2)ccc1N1CCN(C)CC1,-12,68*,i,18,-37
Cc1ccc(S(=O)(=O)N2c3ccccc3OCC2C(C)(C)C)cc1 (stereo not drawn),-8,4,i,-1,90*
O=c1nc2c(O)cccn2c2c1c(=O)[nH]c1ccccc12,-45,49,i,40*,-52
CC(=O)c1ccc(NC(=O)Nc2cccc(Cl)c2)cc1,1,53*,i,1,-26
C[C@H]1CN([C@@H](C)CO)C(=O)CCCn2nncc2CO[C@H]1CN(C)C(=O)C1CC1,·,0,i,·,5
CCOc1ccccc1NC(=O)CN(c1ccc(Cl)cc1)S(C)(=O)=O,-6,-1,i,3,9
O=C(O)c1ccc2c(=O)n3c(nc2c1)/C(=C/c1ccccc1Br)CC3,2,1,i,1,25
Cc1ccccc1-n1c(SC(C)C(=O)NCC2CCCO2)nnc1-c1ccncc1 (stereo not drawn),-3,0,i,-5,-6
O=C(NCc1ccc(Cl)cc1)c1n[nH]c([N+](=O)[O-])c1Cl,0,-2,i,2,17
CCN1/C(=C/c2ccc3ccccc3[n+]2CCCS(=O)(=O)[O-])C=Cc2cc(C)ccc21,-4,2,i,-6,-8
O=C1CCCN1CCCNS(=O)(=O)c1ccc(F)c(F)c1,-6,-1,i,0,1
COc1ccc(NC(=O)CCS(=O)(=O)c2ccc(Cl)cc2)cc1,-4,-4,+,2,-5
O=C1NC(Cc2c[nH]c3ccccc23)C(=O)N1Cc1ccc(CN2C(=O)NC(Cc3c[nH]c4ccccc34)C2=O)cc1 (stereo not drawn),4,6,i,2,-10
C=Cn1cc[n+](CC(=O)c2ccc(Br)cc2)c1,-6,-1,i,-5,10
O=c1[nH]n2c(=O)c3c([nH]c2c1N=Nc1cccc(Cl)c1)CCCC3,7,-1,i,-12,67*
COc1cccc(CN2CCN(c3cccc(C(F)(F)F)c3)CC2)c1OC,-4,1,i,3,54*
CC(C)C/C=C1\CCc2c([nH]c3ccccc23)C1=O,13,-1,i,10,-6
Cc1ccccc1-n1ncc2c(SCC(=O)N3c4ccccc4CC3C)ncnc21 (stereo not drawn),-10,7,i,-2,54*
Cc1nc2ccc(NC(=O)CSc3nnc(C)s3)cc2[nH]1,-4,0,i,0,1
CCO[C@@H]1OC(C(=O)NCc2ccccc2)=C[C@H](C2CCCCC2)[C@H]1CCCO,14,0,+,0,5
COC(=O)C1=C(C)N=C2SCCC(=O)N2C1c1cccs1 (stereo not drawn),-5,-2,i,0,15
CC1(C(=O)NS(=O)(=O)c2ccccc2Cl)CCN1C(=O)COc1ccc(Cl)cc1 (stereo not drawn),·,·,i,·,·
CCOC(=O)CC1C(=O)NCCN1c1nc2ccc(C)cn2c(=O)c1/C=C1\SC(=S)N(CC(C)C)C1=O (stereo not drawn),-231,189*,+,182*,-134
